Here are results for six compounds from PubChem BioAssay (NCATS).

The nature of assay [1]: Cell Viability - Jurkat (AID 426;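 active = dose-dependent loss of cell ATP signal giving a full or clear fitted curve, ranked by lower potency value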; also: potency is read from the fitted curve at half-maximal effect). The following applies: qHTS. The essentials: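 Cytotoxicity was scored as loss of cellular ATP, measured by luciferase-based luminescence, in Jurkat clone E6-1 cells after 40 h compound treatment; tamoxifen and doxorubicin served as positive controls.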
The nature of assay [2]: Cell Viability - Hek293 (AID 427;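 active = compounds whose dose-response curve shows a full or clear partial loss of cell viability, called from curve shape rather than a numeric limit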;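 also: potency is read from the fitted curve at half-maximal effect; cells exposed to compound for 40 hours at 37 °C before reading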). The following applies: qHTS. The essentials: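 HEK293 cells in complete medium were exposed to compound for 40 hr at 37 °C, then cellular ATP was read by CellTiter-Glo luminescence. Data were normalized to DMSO (basal) and 100 uM tamoxifen (100% inhibition), and AC50 came from Hill fits.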
Assay [3] can be described thus: Cell Viability - HepG2 (AID 433; calls by dose curve; also: potency is read from the fitted curve at half-maximal effect). The conditions noted are these: qHTS. The essentials:
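Cytotoxicity is scored as loss of intracellular ATP in HepG2 cells exposed to compounds for 40 h. Concentration-response curves, normalized to DMSO and 100 uM tamoxifen, give AC50 values.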

Assay [4] can be described thus: Cell Viability - HUV-EC-C (AID 542). Also: % is scaled to controls: 0 for no effect and ±100 for the full control effect; nearly all actives have a fitted effect of over 35% in size. The conditions noted are these: HUV-EC-C endothelial cell viability, qHTS; series mostly up to 92.2 µM. The essentials:
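Concentration-dependent ATP loss in HUV-EC-C cells is the measure. Exposure lasts 40 hr at 37 °C; luminescence follows CellTiter-Glo addition, and Hill fits give AC50.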

A short description of assay [5]: Cell Viability - H-4-II-E (AID 543). Also: nearly all actives have a fitted effect of over 35% in size. Also: potency is read from the fitted curve at half-maximal effect. The conditions noted are these: H-4-II-E rat hepatoma viability; series mostly up to 92.2 µM. The essentials: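 AC50 from Hill-modelled qHTS concentration-response curves. H-4-II-E rat hepatoma cells in complete medium, 40 hr exposure at 37 °C, viability by CellTiter-Glo ATP luminescence.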
Assay [6] is described as follows: Cell Viability - SH-SY5Y (AID 544). Also: nearly all actives have a fitted effect of over 55% in size. Also: potency is read from the fitted curve at half-maximal effect. The following applies: SH-SY5Y neuroblastoma cell viability; series mostly up to 92.2 µM. The method in brief: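 Quantitative HTS in SH-SY5Y neuroblastoma cells, 40 hr treatment at 37 °C, ATP content by luciferase luminescence; AC50 from Hill fits.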
A short description of assay [7]: Cellular Toxicity (caspase-3) SHSY5Y (AID 657). The conditions noted are these: SH-SY5Y caspase-3 activation, DMSO zero, 10 µM staurosporine = 100%; series mostly up to 91.7 µM. The method in brief:
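Cells plated and incubated 5 h at 37 °C, dosed over a concentration range, incubated 16 h, then given Caspase-Glo 3/7 reagent for 1 h at room temperature before luminescence reading. Staurosporine (10 uM) defined full stimulation.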

A short description of assay [8]: Cellular Toxicity (caspase-3) SK-N-SH (AID 661). The following applies: SK-N-SH caspase-3 activation, qHTS, DMSO as zero, staurosporine as full; series mostly up to 91.7 µM. The essentials:
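Apoptosis readout in SK-N-SH neuroblastoma: Caspase-Glo 3/7 luminescence following 16 hr treatment in complete culture medium. Normalization used DMSO and 10 uM staurosporine controls.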

The nature of assay [9]: Cellular Toxicity (caspase-3) H-4-II-E (AID 663). Also: potency is read from the fitted curve at half-maximal effect.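 As to caspase-3 activation: cells exposed to compound for 16 hr before readout.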 The conditions noted are these: H-4-II-E rat hepatoma; Potency: caspase-3 activation; series mostly up to 92.2 µM. The essentials: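 H-4-II-E rat hepatoma, 1500 cells/well, 5 hr settle at 37 °C; compound 16 hr, 37 °C, complete medium; Caspase-Glo 3/7, 20 min RT; luminescence. DMSO = 0%, 100 uM tamoxifen = 100%; Hill-equation AC50.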

Assay [10] is described as follows: Cellular Toxicity (caspase-3) N2a (AID 665).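 Also: compound exposure lasted 16 h at 37 °C before readout.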 The conditions noted are these: N2a cells, luminescence, normalized: DMSO 0%, 10 µM staurosporine 100%; series mostly up to 92.2 µM. The essentials: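 Concentration-response qHTS: compound-induced caspase-3/7 luminescence in N2a cells (16 h, 37 °C), relative to DMSO and 10 uM staurosporine controls; AC50 obtained using the standard Hill equation.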

Assay [11] can be described thus: Cellular Toxicity (caspase-3) NIH 3T3 (AID 666).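 Also: caspase signal read after 16 h compound exposure; 0% = DMSO basal and 100% = 100 µM tamoxifen stimulation.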 The following applies: NIH 3T3 caspase-3 activation, apoptosis/toxicity, 0% DMSO, 100% is 100 µM tamoxifen; series mostly up to 92.2 µM. The essentials:
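Activity: caspase-3/7 induction, NIH 3T3 cells, 16 hr treatment at 37°C, luminescent Caspase-Glo detection; AC50 via Hill equation.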

Assay [12] in a line: MultiTox-Fluor Cytotoxicity Assay - LYMP1-001 - Dead Cells (AID 946).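 Also: 0% = DMSO and 100% = tetraoctylammonium bromide.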 The following applies: LYMP1-001 lymphoblastoid cells, dead-cell protease fluorescence; series mostly up to 92.2 µM. The method in brief: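 LYMP1-001 lymphoblastoid cells (2500/well) treated 16 h at 37 C. Dead-cell protease cleavage of bis-AAF-R110 read at Ex/Em 485/520. Normalized to DMSO and 15 uM tetraoctylammonium bromide; AC50 from Hill fits.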

A short description of assay [13]: Cell Viability - LYMP1-002 - Assay at 16 hr (AID 948). Also: potency is read from the fitted curve at half-maximal effect. The conditions noted are these: LYMP1-002 lymphoblastoid cell viability; series mostly up to 92.2 µM. The method in brief:
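Acute cytotoxicity is scored as a concentration-dependent fall in intracellular ATP in a human lymphoblastoid line (LYMP1-002) after 16 hr compound exposure at 37 C, measured by luciferase luminescence.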

A short description of assay [14]: MultiTox-Fluor Cytotoxicity Assay - LYMP1-002 - Live Cells (AID 955). Also: % is scaled to controls: 0 for no effect and ±100 for the full control effect. The following applies: LYMP1-002 lymphoblastoid live-cell protease fluorescence viability; series mostly up to 46.1 µM. The essentials:
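In this qHTS viability format, lymphoblastoid cells (LYMP1-002, human) received compound for 16 hr at 37 C. Fluorogenic GF-AFC cleavage by viable cells was detected at 405/510 nm after 1 h at room temperature.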

Assay [15] can be described thus: MultiTox-Fluor Cytotoxicity Assay - LYMP1-003 - Dead Cells (AID 961).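 Also: 0% = DMSO and 100% = tetraoctylammonium bromide; nearly all actives have a fitted effect of over 70% in size.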 The following applies: LYMP1-003 lymphoblastoid cells, dead-cell protease fluorescence; series mostly up to 92.2 µM. The essentials: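 LYMP1-003 human lymphoblastoid cells (2500/well) exposed to compound 16 h at 37 C in complete medium; dead-cell protease read with bis-AAF-R110 fluorescence (Ex/Em 485/520) after 60 min at room temperature. Normalized to DMSO and 15 uM tetraoctylammonium bromide; AC50 from Hill fit.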

A short description of assay [16]: Cell Viability - LYMP2-003 (AID 965).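 Also: cells exposed to compounds for 24 h before reading; nearly all actives have a fitted effect of over 50% in size.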 Also: potency is read from the fitted curve at half-maximal effect. The following applies: LYMP2-003 lymphoblastoid cell viability; series mostly up to 92.2 µM. The essentials: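 Acute cytotoxicity is scored as a concentration-dependent drop in intracellular ATP, measured by luciferase luminescence in human lymphoblastoid cells treated for 24 hours at 37 C. AC50 values derive from Hill-equation modelling.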

Assay [17] in a line: Cell Viability - LYMP2-020 (AID 986).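 Also: cells exposed to compound for 24 h at 37 °C; nearly all actives have a fitted effect of over 55% in size.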 Also: potency is read from the fitted curve at half-maximal effect. The conditions noted are these: series mostly up to 92.2 µM. The method in brief: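 Cells at 2500 per well receive a 24 hr compound exposure at 37 C. Viability is measured as ATP-dependent luciferase luminescence, with AC50 modeled from qHTS concentration-response curves.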
The nature of assay [18]: Cell Viability - LYMP2-022 (AID 987). Also: nearly all actives have a fitted effect of over 55% in size. Also: potency is read from the fitted curve at half-maximal effect. The following applies: LYMP2-022 lymphoblastoid cell viability; series mostly up to 92.2 µM. The essentials: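 In this qHTS cytotoxicity screen, compound titrations were incubated 24 hr at 37 C with human lymphoblastoid cells in complete medium. Luciferase-based ATP luminescence provided the viability signal.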
The nature of assay [19]: Cell Viability - LYMP2-024 (AID 988). Also: nearly all actives have a fitted effect of over 60% in size. Also: potency is read from the fitted curve at half-maximal effect. The following applies: LYMP2-024 lymphoblastoid cell viability; series mostly up to 92.2 µM. The essentials:
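Cells at 2500 per well received compound for 24 hr after a 5 hr settling period. Viability was scored by CellTiter-Glo luminescence, with AC50 from Hill fits.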

Assay [20] is described as follows: qHTS assay for small molecule antagonists of retinoid X receptor alpha signaling (AID 588546).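 Also: cells stimulated with 9-cis-retinoic acid as agonist; % is scaled to controls: 0 for no effect and ±100 for the full control effect.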 The following applies: HEK293T RXRa-UAS-bla, beta-lactamase ratio, antagonist mode; measured here: W530 green channel, cytotoxicity proxy. The essentials:
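Beta-lactamase reporter inhibition, read as CCF4 fluorescence ratio (ex 405, em 460/530 nm) after 2 h at RT. HEK293T UAS-bla cells, 2500/well, were stimulated with 9-cis-RA at 500 or 100 nM final alongside test compound for 18 h at 37 C.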

Several values for one entry are separate records, joined by “and”; a condition that tells them apart may be missing. Equal entries are not always repeated. Inconclusive results are not listed. Activity calls are given as the source filed them. Unless noted, calls follow the shape of the dose curve; as a rule, active = well fitted curve in the direction sought with a large enough effect; inconclusive = small, poorly fitted or top-dose-only effect, or another doubt; inactive = no such curve, though single readings can be large; an effect the other way counts as inactive or inconclusive.

As to `COC(=O)CCCCC(=O)OC`, the Potency in [1], in assay [2] and in [3] was > 92 µM (inactive) each time. Also, the compound was called inactive in assay [4], in assay [7], in [8], in assay [10] and in assay [11]. Also, the Potency entry in assay [5], in assay [6], in assay [9], in assay [12], in assay [13] and in assay [14] was “inactive” throughout. The Potency entry in assay [15], in assay [16], in assay [17], in assay [18] and in assay [19] was “inactive” in each case. In addition, in [20], the max response was -7.1% and -4.41% and 10.6%.

Consider `CC(C)=CCCC(C)CCO` (configuration not stated), for which the Potency in assay [1], in assay [2] and in [3] was > 92 µM (inactive) throughout. Moreover, the result in assay [4], in assay [7], in [8], in assay [10] and in assay [11] was inactive. The Potency entry in [5], in assay [6], in [9], in assay [12], in [13] and in assay [14] was “inactive” in each case. For the same compound, the Potency entry in [15], in assay [16], in assay [17], in assay [18] and in [19] was “inactive” in each case. Besides, the max response in assay [20] is -7.35% and -8.91%.

Regarding `NC1=NC(S)C2N=CN=C2N1` (configuration not stated), the Potency in assay [1] was 0.0486 µM (active); in assay [2], 1.39 µM (active); in assay [3], 1.89 µM (active); in assay [5], 398 nM (active); in assay [6], 12.6 µM (active); in assay [9] it was 2.51 µM (active). For the same compound, the Potency in assay [13] is 12.6 µM (active); in [16], 6.31 µM (active); in assay [17], 10 µM (active); in assay [18] it was 12.6 µM (active); in assay [19] it was 12.6 µM (active). The call in assay [4], in assay [7], in assay [8], in assay [10] and in assay [11] was inactive. Further, the max response in assay [20] was determined as 4.34%.

On to `CC1(C)CC(N=C=O)CC(C)(CN=C=O)C1` (configuration not stated), for which the Potency in assay [1], in [2] and in [3] was > 92 µM (inactive) in each case. The compound was classed as inactive in assay [4], in assay [7], in [8], in assay [10] and in assay [11]. For the same compound, the Potency result in [5], in assay [6], in [9], in assay [12], in assay [13] and in [14] was “inactive” in each case. For the same compound, the Potency result in assay [15], in assay [16], in [17], in assay [18] and in [19] was “inactive” each time. The max response in assay [20] is -0.108% and -15.8%.

With `Clc1cc(Cl)c(Cl)c(Cl)c1Cl`, the Potency in [1], in [2] and in assay [3] was > 92 µM (inactive) in each case. Besides, the result in assay [4], in assay [7], in [8], in [10] and in [11] was inactive. Moreover, the Potency entry in [5], in [6], in assay [9], in [12], in assay [13] and in [14] was “inactive” in each case. Further, the Potency result in [15], in assay [16], in assay [17], in assay [18] and in assay [19] was “inactive” throughout. For the same compound, the max response in [20] is -5.69% and -1.37%.

As to `ClCCCl`, the Potency in assay [1], in assay [2] and in [3] was > 92 µM (inactive) each time. The result in assay [4], in [7], in assay [8], in assay [10] and in assay [11] was inactive. The Potency entry in assay [5], in assay [6], in assay [9], in assay [12], in [13] and in [14] was “inactive” throughout. In addition, the Potency result in assay [15], in [16], in [17], in assay [18] and in [19] was “inactive” throughout. Besides, the max response in assay [20] is -8.92% and -8.87% and -8.24%.
